Measured values from the supplement of paper PMC12340641.
Structures can show the parent of a compound that is named as a salt.

These molecules were tested on HEK293FT dCK*-IKZF1 (assay: relative growth recovery (pomalidomide 10 uM = 100%, DMSO = 0%); higher = more growth rescue (IKZF1 fusion degradation)). Settings: compound concentration: 5 uM; AraC concentration: 0.3 uM; overnight pretreatment + 4 days AraC.
How it was run: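 HEK293FT cells stably expressing a dCK*-IKZF1 fusion (300/well, 384-well) received 5 μM compound 2 h after seeding. After overnight at 37 °C they received a nucleoside suicide substrate at 0.3 μM plus medium for 4 days. On day 5, Hoechst 33342-stained nuclei were counted by whole-well imaging. Growth recovery was normalised per plate to a reference degrader (100%) and vehicle (0%); values are means of duplicates run on different days.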

| Structure (SMILES) | relative growth recovery |
| --- | --- |
| NC(=O)c1ccc[n+]([C@@H]2O[C@H](COP(=O)(O)OP(=O)(O)OC[C@H]3O[C@@H](n4cnc5c(N)ncnc54)[C@H](O)[C@@H]3O)[C@@H](O)[C@H]2O)c1 | 1.08% |
| O=C1Nc2c(ccc(Cl)c2Cl)C1=NO | -2.38% |
| CC(C)CCN1c2nc(Nc3cc(F)c(O)c(F)c3)ncc2N(C)C(=O)C1C (configuration not stated) | -11.3% |
| Nc1c2ccccc2nc2ccccc12 | -14% |
| NS(=O)(=O)c1ccc(S(=O)(=O)Nc2cccc3c(Cl)c[nH]c23)cc1 [Indisulam] | -3.02% |
| C=CCc1ccc(O)c(-c2cc(CC=C)ccc2O)c1 [Magnolol] | 2.08% |
| CCc1ccc(OCc2ccccc2C(=O)Nc2ccc3nc(C)cc(N)c3c2)cc1 | -14.6% |
| Cc1cc(C)nc(NS(=O)(=O)c2ccc(N)cc2)n1 | -1.69% |
| CN1CCC[C@@H]1CCO[C@](C)(c1ccccc1)c1ccc(Cl)cc1 | -3.56% |
| OC1=C(C[C@]([C@](CO)=O)(O)C[C@@H]4O[C@@]5([H])C[C@H](N)[C@H](O)[C@H](C)O5)C4=C(O)C3=C1C(C2=CC=CC(OC)=C2C3=O)=O [doxorubicin] | -13.8% |
| CC(CCc1ccc(O)cc1)NCCc1ccc(O)c(O)c1 (configuration not stated) [Dobutamine HCl] | -1.12% |
| Cc1nc(Nc2ncc(C(=O)Nc3c(C)cccc3Cl)s2)cc(N2CCN(CCO)CC2)n1 [Dasatinib] | -7.9% |
| CNC(=O)c1cccc(-c2ccc3c(N4CCOC[C@@H]4C)nc(N4CCOC[C@@H]4C)nc3n2)c1 [Vistusertib (AZD2014)] | -12.9% |
| CN1CCC[C@@H]1CCO[C@](C)(c1ccccc1)c1ccc(Cl)cc1 [Clemastine Fumarate] | 2.26% |
| O=C(c1cccc(Cl)c1F)N1CCN(Cc2cccc(Nc3nccs3)n2)CC1 | -11.2% |
| COc1cc2ncnc(Nc3ccc(F)c(Cl)c3)c2cc1OCCCCCOCCOCCC(=O)N[C@H](C(=O)N1C[C@H](O)C[C@H]1C(=O)NCc1ccc(-c2scnc2C)cc1)C(C)(C)C [Gefitinib-based PROTAC 3] | 55.5% |
| COC(=O)Nc1nc2ccc(Sc3ccccc3)cc2[nH]1 | -9.72% |
| CSc1nc2cc(Cl)c(Oc3cccc(Cl)c3Cl)cc2[nH]1 | 0.015% |
| CC(=O)Oc1ccccc1C(=O)Nc1ncc([N+](=O)[O-])s1 [Nitazoxanide] | 1.91% |
| Cc1cc(Nc2ncc(Cl)c(Nc3ccccc3S(=O)(=O)C(C)C)n2)c(OC(C)C)cc1C1CCN(CCOCCOCCNC(=O)CNc2cccc3c2C(=O)N(C2CCC(=O)NC2=O)C3=O)CC1 (configuration not stated) | 62.7% |
| O=C1CN(/N=C/c2ccc(-c3ccc([N+](=O)[O-])cc3)o2)C(=O)N1 [dantrolene] | 4.57% |
| C=CC[C@@H]1/C=C(\C)C[C@H](C)C[C@H](OC)[C@H]2O[C@@](O)(C(=O)C(=O)N3CCCC[C@H]3C(=O)O[C@H](/C(C)=C/[C@@H]3CC[C@@H](O)[C@H](OC)C3)[C@H](C)[C@@H](O)CC1=O)[C@H](C)C[C@@H]2OC [Tacrolimus] | 12.2% |
| CC1=C(/C=C/C(C)=C/C=C/C(C)=C/C(=O)Nc2ccc(O)cc2)C(C)(C)CCC1 [Fenretinide] | -1.99% |
| C/C(=C\c1csc(C)n1)[C@@H]1C[C@@H]2O[C@]2(C)CCC[C@H](C)[C@H](O)[C@@H](C)C(=O)C(C)(C)[C@@H](O)CC(=O)N1 [Ixabepilone] | -10.8% |
| Cc1nnsc1C(=O)Nc1ccc(-n2nc(C(F)(F)F)cc2C(F)(F)F)cc1 | 0.005% |
| Clc1ccccc1C(c1ccccc1)(c1ccccc1)n1ccnc1 | 2.19% |
| C[C@@H]1CC(=O)c2c(ccc3c2C(=O)c2cccc(O)c2C3=O)C1 [ochromycinone] | -2.08% |
